Structures are written as SMILES. Hit rate of the full screen: of about 360,000 compounds, about 25,000 (6.9%) were called active. Not shown: some 9% with an inconclusive outcome. Calls follow the shape of the dose curve; as a rule, active = well fitted inhibition curve with a large enough effect; inconclusive = small, poorly fitted or top-dose-only effect; inactive = flat fitted curve, though single readings scatter. The list comes from a sample in which actives are over-represented; it also holds similar structures and randomly drawn compounds. Entries that show only a call come without a potency.

The values below come from PubChem BioAssay AID588342 (National Center for Advancing Translational Sciences (NCATS), 2011).
Potency is read from the fitted curve at half-maximal effect.

The target of the experiment is Luciferin 4-monooxygenase (Photinus pyralis) (UniProt P08659). As to the kind of experiment: qHTS profiling assay for firefly luciferase inhibitor/activator using purifed enzyme and Km concentrations of substrates (counterscreen for miR-21 project). Also: nearly all actives have a fitted effect of over 55% in size. To be noted: purified FLuc, luminescence inhibition; series mostly up to 57.5 µM. The method in brief: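 Purified P. pyralis luciferase (10nM final) with 10uM D-luciferin and 10uM ATP (Km levels) in 50mM Tris acetate pH 7.5, 10mM Mg acetate, 0.01% Tween-20, 0.05% BSA; qHTS 6-point titration, ~60 µM downward; luminescence read.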
Luciferin 4-monooxygenase (Photinus pyralis), sequence (P08659 whole entry, looked up): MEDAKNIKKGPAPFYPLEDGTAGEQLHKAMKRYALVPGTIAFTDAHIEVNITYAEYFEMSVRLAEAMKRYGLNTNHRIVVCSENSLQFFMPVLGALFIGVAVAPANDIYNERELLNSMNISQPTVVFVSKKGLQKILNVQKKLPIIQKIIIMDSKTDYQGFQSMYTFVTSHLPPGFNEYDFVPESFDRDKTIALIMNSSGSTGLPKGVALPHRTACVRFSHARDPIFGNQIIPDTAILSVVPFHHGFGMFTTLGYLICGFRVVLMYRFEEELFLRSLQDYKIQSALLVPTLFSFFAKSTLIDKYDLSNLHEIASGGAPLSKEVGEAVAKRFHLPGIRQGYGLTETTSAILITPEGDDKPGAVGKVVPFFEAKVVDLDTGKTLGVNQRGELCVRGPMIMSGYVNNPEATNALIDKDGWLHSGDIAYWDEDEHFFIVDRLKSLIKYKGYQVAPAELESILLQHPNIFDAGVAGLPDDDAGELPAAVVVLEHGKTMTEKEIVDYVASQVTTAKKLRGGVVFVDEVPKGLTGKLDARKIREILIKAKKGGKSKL
In the case of `CCCn1c2ccccc2c2cnn(CC(=O)NCCCOC(C)C)c(=O)c21`, the Potency result was “inactive”.
Take `COCCNC(=S)c1ccc(OC)cc1`: the Potency result was “inactive”.
As for `COc1ccccc1C(=O)NNC(=O)CCN1C(=O)/C(=C\c2ccccc2)SC1=S`, the Potency result is “inactive”.
With `CN1CCN(c2ccc(NC(=O)c3ccc4c(c3)OCCO4)cc2Cl)CC1` the figure was 4.78 µM (active); with `O=Cc1c(Cl)cccc1Cl`, “inactive”; with `O=[N+]([O-])c1ccc(N/N=C/c2ccccc2)cc1`, 19 µM (active).
For `O=C(Nc1ccc2c(c1)OCCO2)c1cnccn1`, the Potency is 12 µM (active).
As for `Cc1nc(N2CCOCC2)nc2c1CCCC2`, the entry is “inactive”; as for `CC(C)N(Cc1nnc(-c2ccccc2Br)o1)C(=O)c1cc(Cl)nc2ccccc12`, “inactive”.
With `CCC(C)(C)NC(=O)CN(Cc1cccs1)C(=O)CNS(=O)(=O)c1ccc(F)cc1` the entry was “inactive”; with `COc1ccc(Cn2c(C(=O)O)c(CNCc3cccc(OC)c3)c3ccc(C)cc32)cc1`, “inactive”.
For the molecule `Cc1ccc2cccc(NC(=O)c3ccc(OC(C)C)cc3)c2n1`, the Potency entry is “inactive”.
With `O=C(O)c1ccccc1NC(=O)c1ccccc1-c1ccccc1C(=O)O` the entry was “inactive”; with `Cc1ccc(Cl)cc1N(C)C(=O)C1CCCN(c2ncnc3onc(-c4ccc(F)cc4)c23)C1` (stereo unspecified), “inactive”.
As for `CCOC(=O)c1ccc(CSc2nnc3cc(C)c4ccccc4n23)cc1`, the Potency result was “inactive”.
Turning to `Cc1c(C(=O)NCc2ccccc2Br)oc2ccc3c(c12)C(=O)CC(C)(C)O3`, the Potency is 1.69 µM (active).
With `CC(NC(=O)CN(C)S(=O)(=O)c1ccc(F)cc1)C1CC2CCC1C2` (stereo unspecified) the entry was “inactive”; with `CCCc1cc(=O)oc2cc(OCC(=O)Nc3ccc(CN4CCOCC4)cc3)c(Cl)cc12`, “inactive”.
With `Cc1ccc(-c2csc(NC(=O)C3=COCCO3)n2)cc1C`, the Potency is 6.75 µM (active).
On to `Cc1onc(-c2ccccc2)c1C(=O)N1CCN(S(=O)(=O)c2ccccc2C(F)(F)F)CC1`, for which the Potency result is “inactive”.
Take `COc1ccc(-c2csc(-c3c(N)c(C(=O)c4ccc(OC)c(OC)c4)n4ccccc34)n2)cc1`: the Potency entry is “inactive”.
In the case of `COc1ccc(CNC(=O)c2cc3c(=O)[nH]c4ccc(C)cc4c3s2)c(OC)c1`, the Potency result was “inactive”.
Turning to `COc1ccc(C(=O)NNC(=O)c2cnccn2)cc1[N+](=O)[O-]`, the Potency entry was “inactive”.
With `Cc1nn(C(=O)c2ccoc2C)c(N)c1-c1ccccc1` the figure was 10.7 µM (active).
`Cc1nc2scc(-c3cccs3)c2c(=O)n1N`: the Potency result was “inactive”.
As for `OC(c1ccccc1)C(CN1CCOCC1)c1ccccc1` (stereo unspecified), the entry is “inactive”; as for `COc1ccc(NC(=O)CCNC(=O)Cn2cnc3sc4c(c3c2=O)CCCC4)cc1OC`, “inactive”.
`CN(C)c1cccc(C(=O)N2CCC(n3nccc3NC(=O)C3CCOC3)CC2)c1` (stereo unspecified): the Potency entry is “inactive”.
As to `COc1ccc2nc(SCC(=O)Nc3c(C)cc(C)cc3C)[nH]c2c1`, the Potency entry is “inactive”.
As for `O=C(CSc1nnc(SCc2ccc(F)cc2)s1)Nc1ccc(C(=O)O)cc1`, the figure is 5.36 µM (active); as for `O=C(CN(C(=O)c1csnn1)c1cccc(Cl)c1)NC1CCCC1`, “inactive”.
Take `O=C1Cc2cc(S(=O)(=O)Nc3cccc(F)c3)ccc2N1`: the Potency entry is “inactive”.
With `Cc1cccc(C(=O)NNC(=O)CSc2nnc(C(C)C)n2C)c1` the entry was “inactive”; with `O=Cc1ccc(OCc2cn3ccccc3n2)cc1`, 12 µM (active).
With `Cc1ccc(Cn2c(CCCNC(=O)C3CCCCC3)nc3ccccc32)cc1` the entry was “inactive”; with `COc1cccc(NC(=O)NCCN2CCCCC2)c1`, “inactive”.
As for `COc1ccc(C(C#N)Nc2ccc(C)cc2)cc1` (stereo unspecified), the figure is 1.69 µM (active); as for `CC(C)c1ccc(NC(=O)CN(C)S(=O)(=O)c2ccc3c(c2)c(=O)n(C)c(=O)n3C)cc1`, “inactive”.
`CCOc1ccc(N(Cc2ccccc2)C(=O)c2nc(S(C)(=O)=O)ncc2Cl)cc1`: the Potency entry is “inactive”.
As for `Cc1cc([N+](=O)[O-])c(-c2ccc(/C=N/n3cnnc3)o2)cc1Cl`, the entry is “inactive”; as for `Nc1ccc2nn(-c3ccc(Cl)cc3)nc2c1`, 0.757 µM (active).
Regarding `O=C(Nc1cccc([N+](=O)[O-])c1)N1CCc2ccccc2C1`, the Potency was 21.3 µM (active).
As for `COC(=O)c1ccccc1NC(=O)c1cnn(-c2ccc(F)cc2)c1-n1cccc1`, the entry is “inactive”.
As for `CCCCN1C(=O)c2[nH]nc(-c3ccccc3O)c2C1c1cccc(OCc2ccccc2)c1` (stereo unspecified), the entry is “inactive”; as for `CNC(=O)COC(=O)c1cc(-c2ccc(OC)cc2)nc2ccccc12`, 5.36 µM (active).
With `COC(=O)c1ccc(NC(=S)Nc2cccc(C)n2)cc1` the entry was “inactive”.
Turning to `CCOC(=O)Cn1c(=O)n(C2CCCCC2)c2nc(-c3cccc(OC)c3)nc(C(N)=O)c21`, the Potency entry is “inactive”.
With `Cc1[nH]n(-c2ccccc2)c(=O)c1CCOC(=O)c1ccc(C(F)(F)F)cc1` the figure was 21.3 µM (active).
As for `O=C(Nc1nnc(CCN2CCCCC2)s1)c1cccc(Cl)c1`, the entry is “inactive”; as for `O=C(NNC(=O)c1ccco1)Nc1ccccc1`, “inactive”; as for `CC(C)(C)OC(=O)N[C@H](C(=O)OC(C)(C)C)c1ccc(Br)cc1`, “inactive”.
For the molecule `CCn1c2ccccc2c2nnc(N3CCN(c4cc(C)ccc4C)CC3)nc21`, the Potency entry is “inactive”.
Consider `COc1cccc(N=C2SC(C(=O)Nc3cccc(Cl)c3)CC(=O)N2C)c1` (stereo unspecified), for which the Potency result was “inactive”.
Consider `CC(=O)c1ccc2c(c1)OCCOCCOc1ccc(C(C)=O)cc1OCCOCCO2`, for which the Potency entry is “inactive”.
On to `O=c1c2c(nc3nc[nH]n13)CCC2`, for which the Potency result is “inactive”.
With `O=C(Nc1cccc([N+](=O)[O-])c1)c1ccc2c(c1)OCO2` the figure was 19 µM (active); with `COc1ccc(OC)c(-n2nnc3c(sc4nc(C)c(Br)c(C)c43)c2=O)c1`, “inactive”.
With `CC(C)(C)[Si](OCC[C@@H]1C[C@@]1(C)[C@@H](NP(=O)(c1ccccc1)c1ccccc1)c1ccccc1)(c1ccccc1)c1ccccc1` the entry was “inactive”; with `COc1cc(OC)cc(-c2c(-c3cccs3)c3cc(-c4ccc(OC)cc4F)ccc3n2C)c1`, “inactive”; with `COc1ccc(S(=O)(=O)NC(C)C(=O)N2CCCCCC2)cc1` (stereo unspecified), “inactive”.
As for `COc1cc(NS(=O)(=O)c2ccc(NC(C)=O)cc2)cc(OC)c1`, the entry is “inactive”; as for `O=c1ccc2c(-c3ccccc3S(=O)(=O)O)c3ccc(O)c(O)c3oc-2c1O`, 13.5 µM (active).
For the molecule `CC(OC(=O)c1cc2ccccc2o1)C(=O)Nc1ccc(N2CCOCC2)cc1` (stereo unspecified), the Potency result is “inactive”.
With `Cc1ccc(C(=O)Nc2ccc(OCc3cc(=O)n4c5c(sc4n3)CCCC5)cc2)cc1`, the Potency entry is “inactive”.
In the case of `CCOc1cccc(CC(=O)N2CCc3c([nH]c4ccccc34)C2c2ccc(OC)cc2)c1OCC` (stereo unspecified), the Potency result was “inactive”.
As for `N#C/C(=C\c1cccc(F)c1)c1nc(-c2cc3c(ccc4ccccc43)oc2=O)cs1`, the entry is “inactive”.
